Screening data as filed in PubChem BioAssay.
Hits are enriched below; roughly 6.9% of the tested compounds scored in any of these assays.
MCF10A rereplic: induces DNA re-replication in MCF 10a normal breast cells. actives 2.9% (n = 350,000). Potency, µM (titrated, usually from 46.1 µM), for inactives: at the top dose activity, positive = re-replication, usual class: activators. AID 624296. MCF 10A DNA re-replication, Hoechst nuclear intensity, 48 h; also: potency is read from the fitted curve at half-maximal effect; % of control where 0% means no effect; nearly all actives have a fitted effect of over 50% in size
IL1B secr inh: inhibitors of inflammasome signaling (IL-1 beta secretion). THP-1 LPS/ATP IL-1B secretion, AlphaLISA, 16 h; hits give low values. activity change, % at 57.5 µM. AID 743279. actives 4.7% (n = 360,000); in the data active = activity change below about -50%; inconclusive = mostly about -30% to -49%; also: % is scaled to controls: 0 for no effect and ±100 for the full control effect
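Secreted IL-1B measured by AlphaLISA bead assay after 16 h compound exposure of THP-1 cells; compounds (final up to 57.5 uM) added 1 h before LPS (250 ng/mL) and ATP (1.25 mM) stimulation; lower signal means less secretion.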
Giardia kill: kills Giardia lamblia. activity change, % at 7.66 µM, hits read low. actives 0.15% (n = 340,000). Giardia lamblia trophozoite viability; in the data active = activity change below about -80%; inconclusive = between about -30% and that limit;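 also: parasites exposed to compound for two days anaerobically before the ATP read; % is scaled to controls: 0 for no effect and ±100 for the full control effect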
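Anaerobic 48 hrs incubation at 37 deg C of 100 trophozoites/well with test compounds; ATPLite 1-Step luminescence, 15-30 min RT, reports cellular ATP as viability.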
Vif-A3F inh: blocks the Vif interaction with APOBEC3F. HeLa A3F-eYFP + Vif (tagged APOBEC3F with the HIV-1 protein that degrades it), YFP fluorescence increase. Potency, µM (highest dose often 46.1 µM), for the others: at the highest dose activity, negative = active. actives 0.2% (n = 390,000). AID 602313; also: potency is read from the fitted curve at half-maximal effect; % of control where 0% means no effect; nearly all actives have a fitted effect of over 65% in size
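HeLa cells stably expressing A3F-eYFP plus Vif, plated and incubated overnight at 37 deg C, then exposed to compounds overnight at 37 deg C. Blocked degradation read as raised yellow fluorescence (Ex 488/Em 500-530).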
SW480 rereplic: induces DNA re-replication in SW480 colon adenocarcinoma cells | SW480 DNA re-replication, Hoechst DNA content imaging, 48 h | actives 1.8% (n = 340,000) | Potency, µM (top dose mostly 46.1 µM), inactives show at the top dose re-replication activation, usual class: activators; also: potency is read from the fitted curve at half-maximal effect; % of control where 0% means no effect; nearly all actives have a fitted effect of over 55% in size
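Image-based DNA-content assay: after two days of treatment, nuclei were labelled with the DNA dye Hoechst and imaged, and hits were compounds raising the count of nuclei showing high fluorescence intensity.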
Vif-A3G inh: Vif-A3G binding inhibition; Q9HC16; HeLa A3G-eYFP + Vif (tagged APOBEC3G with the HIV-1 protein that degrades it), YFP fluorescence, overnight; Potency, µM (highest dose often 46.1 µM), for inactives: at the highest dose activity, negative = active, usual class: inhibitors; actives 0.076% (n = 410,000); also: potency is read from the fitted curve at half-maximal effect; % is scaled to controls: 0 for no effect and ±100 for the full control effect; nearly all actives have a fitted effect of over 60% in size
Target sequence (Q9HC16 whole entry, looked up): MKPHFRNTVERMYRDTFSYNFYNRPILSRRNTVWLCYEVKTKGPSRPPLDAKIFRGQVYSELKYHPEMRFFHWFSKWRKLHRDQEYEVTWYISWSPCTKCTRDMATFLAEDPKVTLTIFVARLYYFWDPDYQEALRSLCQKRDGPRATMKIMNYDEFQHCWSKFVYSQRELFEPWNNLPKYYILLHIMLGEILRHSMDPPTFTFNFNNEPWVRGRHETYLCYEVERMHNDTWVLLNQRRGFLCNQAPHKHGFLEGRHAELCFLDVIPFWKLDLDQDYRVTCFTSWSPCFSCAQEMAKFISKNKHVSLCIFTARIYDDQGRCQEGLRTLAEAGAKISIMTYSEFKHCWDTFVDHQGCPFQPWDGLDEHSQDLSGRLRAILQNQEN
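HeLa cells stably expressing Vif and C-terminally eYFP-tagged A3G, seeded overnight at 37 deg C, then exposed to compound by pintool overnight at 37 deg C. Rise in yellow fluorescence (Ex 488/Em 500-530, Acumen) marks blocked Vif-driven A3G degradation.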
Numbers without * were called inactive; ? = inconclusive; . = no result given. Unless noted, calls follow the shape of the dose curve; as a rule, active = well fitted curve in the direction sought with a large enough effect; inconclusive = small, poorly fitted or top-dose-only effect, or another doubt; inactive = no such curve, though single readings can be large; an effect the other way counts as inactive or inconclusive.

SMILES | MCF10A rereplic | IL1B secr inh | Giardia kill | Vif-A3F inh | SW480 rereplic | Vif-A3G inh
O=C1[C@@H]2CSC(c3ccc(Cl)cc3)N2C(=O)N1c1ccccc1 (stereo not given in full) | . | . | . | -9% | . | -3%
CCCCNC(=S)N1CCn2cccc2C1c1ccc(F)cc1 (stereo not given) | 11% | -86* | -9 | -7% | ? | -4%
N=c1n(CCN2CCCCC2)c2ccccc2n1CC(=O)c1cccs1 | ? | -76* | 15 | 4% | 8.2µM* | 2%
C=CCn1c(SCc2ccccc2Cl)nnc1-c1sc2nc(C)cc(C)c2c1N | 10µM* | -12 | -8 | 4% | 18µM* | -3%
CCCCCCc1cc2cc(C(=O)Nc3ccccc3OC)c(=O)oc2cc1O | 0.65µM* | 7 | 8 | 3% | ? | -1%
CS/C(=N/S(=O)(=O)c1ccc(C)cc1)c1ccccc1 | 0% | -55* | -5 | -2% | -4% | -9%
CCOc1ccccc1NC(=O)c1ccc2c(Cl)c3c(nc2c1)CCC3 | . | . | . | 1% | . | 1%
CC(=O)Oc1ccccc1C(=O)Nc1ccccc1 | ? | . | 3 | 2% | -31% | 0%
CCOC(=O)c1c(NC(=O)C(NCCN(C)C)c2ccccc2)sc2c1CCCC2 (stereo not given) | 18µM* | -108* | -17 | ? | ? | -19%
O=C(N/N=C/c1ccc(Br)s1)c1ccncc1 | ? | 4 | -2 | 4% | 10µM* | 8%
COc1ccc(COC(=O)c2ccc(S(=O)(=O)N3CCC(C)CC3)cc2)cc1 | 16µM* | 6 | -2 | 6% | -7% | -21%
c1nc(SSc2ncc3n[nH]nc3n2)nc2n[nH]nc12 | . | . | . | . | . | -2%
O=C1CCCC2=C1C(c1cccc(O)c1)c1c(ccc3ncccc13)N2 (stereo not given) | 18µM* | -27 | -20 | 11% | ? | -10%
COc1ccc(-c2csc3nc(-c4ccccc4OC)oc(=O)c23)cc1 | 21µM* | . | 5 | 1% | 16µM* | -7%
CCOC(=O)Nc1ccc2nc(Sc3ccc(Cl)cc3)sc2c1 | ? | 43 | 9 | -1% | 16µM* | ?
CCCCCCCCN1C(=O)[C@H](CC(=O)NCCc2ccccc2OC)C[C@@]2(C(=O)OC)CCCCC=C12 | . | -70* | . | . | . | .
O=C(C[n+]1ccccc1Br)c1ccc(Cl)cc1 | . | . | . | . | . | 3%
N/C(=N\OC(=O)c1cc([N+](=O)[O-])ccc1Cl)c1ccccn1 | ? | -96* | -15 | ? | ? | ?
COCc1ccc(-c2c(-c3ccc(OC)cc3)oc(=O)c3cc(OC)c(OC)cc23)cc1 | 2.6µM* | 28 | 6 | 2% | 16% | 2%
CCNC(C(=O)c1c[nH]c2c(CC)cccc12)c1ccccc1 (stereo not given) | ? | -57* | 2 | 13% | 0% | 1%
CC(C)Cc1ccc(S(=O)(=O)Nc2cc3c(cc2N2CCOCC2)n(C)c(=O)c(=O)n3C)cc1 | . | . | . | -7% | . | -3%
CN(C)c1ccc(C(CNC(=O)Cc2ccc(Cl)cc2)N2CCOCC2)cc1 (stereo not given) | . | . | . | -1% | . | 4%
COc1cc(OC)cc(C(=O)N2CCN(C(=O)c3ccc(OC)c(OC)c3)CC2)c1 | 2% | 0 | -8 | -18% | -4% | -9%
NC(=S)N(c1ccccc1)c1ccccc1 | 0% | 23 | 7 | -3% | 2% | 0%
O=[N+]([O-])c1cccc(NC(=S)NCCc2ccccc2)c1 | 1% | ? | 6 | -3% | -3% | -4%
CCN1CCN(c2nc(N)c([N+](=O)[O-])c(Nc3ccc(C)cc3)n2)CC1 | 14% | -62* | 14 | 3% | -1% | 1%
